# Reference: ChEMBL document CHEMBL5724796, “Tm Shift (DSF) assay results for EUbOPEN Chemogenomics Library” (2024)
# Legend:
# Conditions in all cases: Compound concentration 20.0 uM
# [1] = molecular target: Tyrosine-protein kinase ABL1 (Homo sapiens) (UniProt P00519)
# [2] = molecular target: Bromodomain-containing protein 4 (Homo sapiens) (UniProt O60885)
# [3] = molecular target: Cyclin-dependent kinase 2 (Homo sapiens) (UniProt P24941)
# [4] = molecular target: Casein kinase I isoform delta (Homo sapiens) (UniProt P48730)
# [5] = molecular target: Glycogen synthase kinase-3 beta (Homo sapiens) (UniProt P49841)
# [6] = molecular target: Mitogen-activated protein kinase 1 (Homo sapiens) (UniProt P28482)
# [7] = molecular target: T1, Aurora kinase A (Homo sapiens) (UniProt O14965)
# T1 sequence (whole entry): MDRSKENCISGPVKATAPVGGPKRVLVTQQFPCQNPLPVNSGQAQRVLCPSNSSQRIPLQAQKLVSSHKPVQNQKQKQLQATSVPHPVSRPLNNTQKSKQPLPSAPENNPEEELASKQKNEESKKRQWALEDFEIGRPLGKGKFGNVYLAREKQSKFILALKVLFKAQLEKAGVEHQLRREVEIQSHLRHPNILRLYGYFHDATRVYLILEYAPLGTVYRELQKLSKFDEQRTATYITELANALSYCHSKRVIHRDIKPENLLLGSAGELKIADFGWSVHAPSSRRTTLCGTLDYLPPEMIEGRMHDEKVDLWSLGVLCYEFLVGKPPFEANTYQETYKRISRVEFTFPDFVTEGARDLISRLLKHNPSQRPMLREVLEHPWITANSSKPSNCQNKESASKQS
# [8] = molecular target: T2, Transcription intermediary factor 1-alpha (Homo sapiens) (UniProt O15164)
# T2 sequence (whole entry): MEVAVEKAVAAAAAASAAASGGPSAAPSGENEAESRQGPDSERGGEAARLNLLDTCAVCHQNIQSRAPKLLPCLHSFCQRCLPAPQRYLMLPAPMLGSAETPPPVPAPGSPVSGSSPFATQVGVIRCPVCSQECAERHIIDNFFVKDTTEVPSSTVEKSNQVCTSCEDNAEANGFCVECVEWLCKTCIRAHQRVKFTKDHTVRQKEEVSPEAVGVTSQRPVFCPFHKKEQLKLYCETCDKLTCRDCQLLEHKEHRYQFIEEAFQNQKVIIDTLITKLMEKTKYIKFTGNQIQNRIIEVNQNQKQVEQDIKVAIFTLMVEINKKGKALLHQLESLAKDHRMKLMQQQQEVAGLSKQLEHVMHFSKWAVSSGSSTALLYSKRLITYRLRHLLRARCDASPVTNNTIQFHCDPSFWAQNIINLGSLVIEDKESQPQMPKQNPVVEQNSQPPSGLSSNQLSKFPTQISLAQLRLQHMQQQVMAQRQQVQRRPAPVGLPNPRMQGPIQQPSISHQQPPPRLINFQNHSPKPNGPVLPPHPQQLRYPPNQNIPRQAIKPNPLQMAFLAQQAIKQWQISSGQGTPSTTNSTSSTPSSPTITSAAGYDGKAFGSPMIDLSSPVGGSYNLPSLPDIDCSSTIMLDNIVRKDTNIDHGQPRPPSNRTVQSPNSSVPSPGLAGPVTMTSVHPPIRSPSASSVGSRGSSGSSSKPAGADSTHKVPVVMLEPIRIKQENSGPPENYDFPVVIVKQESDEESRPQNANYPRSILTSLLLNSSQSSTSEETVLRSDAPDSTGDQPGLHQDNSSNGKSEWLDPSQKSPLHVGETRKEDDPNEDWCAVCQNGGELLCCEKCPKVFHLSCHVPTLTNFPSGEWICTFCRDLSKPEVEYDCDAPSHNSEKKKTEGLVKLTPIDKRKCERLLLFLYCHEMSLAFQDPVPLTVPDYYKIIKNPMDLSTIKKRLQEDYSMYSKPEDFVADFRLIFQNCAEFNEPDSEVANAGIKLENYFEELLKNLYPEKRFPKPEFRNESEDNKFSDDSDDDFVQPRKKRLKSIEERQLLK
# Mitogen-activated protein kinase 1 (Homo sapiens), sequence (P28482 whole entry): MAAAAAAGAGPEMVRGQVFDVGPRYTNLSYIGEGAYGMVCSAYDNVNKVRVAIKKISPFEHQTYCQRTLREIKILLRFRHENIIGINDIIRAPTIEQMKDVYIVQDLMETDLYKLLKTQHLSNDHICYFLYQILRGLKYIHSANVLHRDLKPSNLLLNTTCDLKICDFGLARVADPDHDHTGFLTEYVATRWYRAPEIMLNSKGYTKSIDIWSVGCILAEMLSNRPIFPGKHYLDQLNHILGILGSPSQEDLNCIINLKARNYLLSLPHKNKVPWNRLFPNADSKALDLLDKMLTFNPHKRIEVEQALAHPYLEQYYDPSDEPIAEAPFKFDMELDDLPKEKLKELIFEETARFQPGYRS
# Casein kinase I isoform delta (Homo sapiens), sequence (P48730 whole entry, looked up, canonical isoform): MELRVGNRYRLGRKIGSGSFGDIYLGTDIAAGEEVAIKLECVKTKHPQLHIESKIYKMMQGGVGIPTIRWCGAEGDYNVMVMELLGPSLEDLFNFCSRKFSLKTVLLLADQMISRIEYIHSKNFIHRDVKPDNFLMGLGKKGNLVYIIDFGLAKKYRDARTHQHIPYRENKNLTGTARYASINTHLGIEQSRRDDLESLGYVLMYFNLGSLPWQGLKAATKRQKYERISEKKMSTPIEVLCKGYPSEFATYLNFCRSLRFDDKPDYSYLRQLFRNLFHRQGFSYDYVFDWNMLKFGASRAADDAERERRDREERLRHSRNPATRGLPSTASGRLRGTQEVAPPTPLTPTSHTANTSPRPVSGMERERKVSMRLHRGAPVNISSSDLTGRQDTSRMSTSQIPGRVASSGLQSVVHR
# Tyrosine-protein kinase ABL1 (Homo sapiens), sequence (P00519 whole entry): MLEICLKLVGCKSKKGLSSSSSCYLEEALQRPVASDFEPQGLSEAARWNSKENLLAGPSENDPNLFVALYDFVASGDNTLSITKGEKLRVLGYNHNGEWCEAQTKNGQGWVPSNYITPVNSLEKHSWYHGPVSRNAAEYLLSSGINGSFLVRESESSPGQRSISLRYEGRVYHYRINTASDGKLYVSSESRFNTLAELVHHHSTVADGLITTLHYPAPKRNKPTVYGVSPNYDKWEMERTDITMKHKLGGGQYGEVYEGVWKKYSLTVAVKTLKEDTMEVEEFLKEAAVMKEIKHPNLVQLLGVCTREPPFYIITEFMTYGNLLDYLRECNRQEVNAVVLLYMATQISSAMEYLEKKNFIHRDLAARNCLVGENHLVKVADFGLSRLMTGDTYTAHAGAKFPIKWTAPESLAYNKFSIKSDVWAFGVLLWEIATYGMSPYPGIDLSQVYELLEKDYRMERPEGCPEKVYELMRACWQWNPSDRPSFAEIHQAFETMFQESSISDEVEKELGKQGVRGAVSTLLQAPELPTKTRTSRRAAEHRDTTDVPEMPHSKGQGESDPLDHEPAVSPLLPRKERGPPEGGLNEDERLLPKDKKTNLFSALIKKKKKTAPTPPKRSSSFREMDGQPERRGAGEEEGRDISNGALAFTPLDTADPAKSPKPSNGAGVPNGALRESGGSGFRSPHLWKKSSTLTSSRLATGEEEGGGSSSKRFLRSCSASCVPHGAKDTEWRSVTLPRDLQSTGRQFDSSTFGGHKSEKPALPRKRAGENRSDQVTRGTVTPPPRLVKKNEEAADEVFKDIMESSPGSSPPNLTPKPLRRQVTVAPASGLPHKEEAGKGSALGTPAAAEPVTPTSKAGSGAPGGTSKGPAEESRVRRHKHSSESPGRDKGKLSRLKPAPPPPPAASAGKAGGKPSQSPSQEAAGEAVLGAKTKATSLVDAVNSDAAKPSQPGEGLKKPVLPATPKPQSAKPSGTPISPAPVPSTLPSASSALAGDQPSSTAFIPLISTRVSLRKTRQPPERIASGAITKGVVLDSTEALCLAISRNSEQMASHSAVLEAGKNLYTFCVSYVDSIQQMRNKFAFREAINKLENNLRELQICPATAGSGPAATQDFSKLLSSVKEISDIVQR
# Glycogen synthase kinase-3 beta (Homo sapiens), sequence (P49841 whole entry, looked up): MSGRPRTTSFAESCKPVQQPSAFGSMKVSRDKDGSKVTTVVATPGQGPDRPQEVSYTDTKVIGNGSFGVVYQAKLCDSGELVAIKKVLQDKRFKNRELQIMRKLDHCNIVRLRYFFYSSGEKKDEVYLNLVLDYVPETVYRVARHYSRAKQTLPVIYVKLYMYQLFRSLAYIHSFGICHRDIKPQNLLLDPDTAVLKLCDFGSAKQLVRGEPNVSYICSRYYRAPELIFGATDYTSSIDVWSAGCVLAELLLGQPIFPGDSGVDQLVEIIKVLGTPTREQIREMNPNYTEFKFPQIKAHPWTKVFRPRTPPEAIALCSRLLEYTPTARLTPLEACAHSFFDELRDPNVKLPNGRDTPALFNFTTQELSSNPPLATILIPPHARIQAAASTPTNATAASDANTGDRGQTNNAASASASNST
Structure (SMILES),ΔTm [1] [°C],ΔTm [2] [°C],ΔTm [3] [°C],ΔTm [4] [°C],ΔTm [5] [°C],ΔTm [6] [°C],ΔTm [7] [°C],ΔTm [8] [°C]
O=C(Oc1cccc(F)c1OC(=O)c1cccc(O)c1)c1cccc(O)c1,0.98,-0.67,0.91,0.57,-0.64,0.41,-0.91,1.67
COc1cc(Cl)ccc1C1=CN(c2ccc(-c3ccccc3OC)cc2)C2=NCCCN12,0.67,-3.63,-0.6,-0.21,-0.51,-0.14,-2.63,-1.41
CCCC1O[C@@H]2C[C@H]3[C@@H]4CCC5=CC(=O)C=C[C@]5(C)[C@H]4[C@@H](O)C[C@]3(C)[C@]2(C(=O)CO)O1 (stereo partly drawn),0.48,-1.67,0.01,-0.03,-0.4,-0.27,-0.16,-0.81
N#C[C@@H]1CCCN1C(=O)CNC(=O)c1ccnc2ccc(OCCCN3CCN(C(=O)CN4CCN(CC(=O)O)CCN(CC(=O)O)CCN(CC(=O)O)CC4)CC3)cc12,0.75,-2.94,0.18,-0.3,-0.21,0.66,-2.4,0.33
CC(C)(F)C[C@H](N[C@@H](c1ccc(-c2ccc(S(C)(=O)=O)cc2)cc1)C(F)(F)F)C(=O)NC1(C#N)CC1,0.21,-2.13,-0.11,-0.06,0,-1.51,-0.27,-1.8
Nc1nc(NC2CC2)cc(-c2cccc(Cl)c2Cl)n1,0.77,-2.44,0.2,-0.46,0.36,0.25,-1.81,0.87
O=C(c1cc(Cc2n[nH]c(=O)c3ccccc23)ccc1F)N1CCn2nc(C(F)(F)F)nc2C1,0.72,-2.42,0.1,-0.28,-0.21,0.61,-2.34,-0.51
N#C[C@@H]1CCCN1C(=O)[C@@H]1CCCN1C(=O)CCCc1ccccc1,0.07,-2.61,0.09,0.05,-0.27,0.11,-1.43,-0.5
CNCCC(Oc1ccccc1OC)c1ccccc1 (stereo not drawn),0.01,-1.45,-0.03,-0.42,-0.93,0.05,-1.7,0.03
CC/C(=C(/CC)c1ccc(O)cc1)c1ccc(O)cc1,-0.96,-4.78,-5.57,-0.81,-3.54,-12.2,-1.78,1.49
CNC(=O)N1CCc2c(c(N3CCCc4cc(-c5cnn(C)c5)c(C(F)F)cc43)nn2C2CCOCC2)C1,0.09,1.4,0.2,0.34,-0.47,-0.36,-1.06,-2.05
Cc1cc(Cl)cc(-c2c3sc(CN4C(=O)C5C(C4=O)C5(C)C)cc3nn2C)c1OC1CCNCC1 (stereo not drawn),0.34,-5.5,0.13,-0.45,-0.24,-0.05,-2.64,-1.23
CC(C)(C)c1ccc(S(=O)(=O)NCc2ccc(C(=O)Nc3cccnc3)cc2)cc1,0.45,-2.48,-0.13,-0.13,-1.45,0.7,-2.1,0.99
CN(CCOc1ccc(-c2ccc3c(c2)OCO3)cc1C(C)(C)C)CC(=O)O,0.97,-3.79,-0.18,-0.21,-0.2,0.46,-0.74,-0.19
Cc1nc(-c2cnn(C)c2-c2ccc(C(F)(F)F)cn2)c2c(N3CCC3)ncnn12,0.74,-3.11,0.08,-0.17,-0.34,0.1,-2.46,0.34
CC(C)c1ccc(C(=O)N=C(N)N)cc1S(C)(=O)=O,0.77,-2.81,0.03,-0.25,-0.76,0.04,-2.37,-0.41
COC(=O)c1ccc(CN2CCC(O)(Cn3cnc4c(-c5ccc(CN)cc5)n(C)nc4c3=O)CC2)c(Cl)c1,0.48,-3.34,-0.1,-0.28,-0.1,0.15,-1.56,2.14
COc1nc(N)nc(Nc2cc(S(N)(=O)=O)ccc2N[C@@H](c2cccc3c2OC(F)(F)O3)c2ncccc2Cl)n1,1.16,-2.02,-0.4,0.06,-3.33,-12.4,-1.68,0.11
CCCOC(=O)N1CCN(C(=O)c2ccc3c(Cl)cc(-c4ccc(C5(N)CC5)cc4)nc3c2)C[C@H]1C,0.57,-1.83,0.05,0.03,-1.68,-7.2,0.93,-3.45
CS(=O)(=O)c1ncn2c(NCc3c(F)ccc4c3CCO4)ncc(-c3ccc(C4CC4)nc3)c12,0.63,-3.29,0.06,-0.23,-0.29,0.08,-2.48,-0.37
Cn1cc(-c2ccncc2)c(-c2ccc(OCc3ccc4ccccc4n3)cc2)n1,0.66,-0.49,-0.35,1.79,0,0.13,2.06,0.65
